# Tested on: tubulin (bovine brain)
# Assay: tubulin polymerization end-point dOD, fold change relative to DMSO vehicle; higher = more polymerization (stabilization)
# Conditions: 50 µM; 60 min; 37 °C
# Summary of the method: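 Plates were warmed to 37°C in a Tecan reader and read at 340 nm every minute for 1 hour. Beforehand, bovine brain tubulin (4 mg/ml in G-PEM buffer containing PIPES pH 6.9, MgCl2, EGTA and GTP) from the Cytoskeleton HTS-Tubulin polymerization kit was assembled on ice with compound at a final 50 μM in 0.5% DMSO in 384-well plates. Each value is the end-point change in optical density, expressed as percent fold change relative to DMSO vehicle, with runs scaled using the means and standard deviations of DMSO and reference-control wells.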
row,Compound,tubulin polymerization end-point dOD [%]
1,O=C(Nc1ccc(N2CCCCCC2)cc1)C1COc2ccccc2C1 (centres undefined),37.7
2,COc1cccc(/C=C(/Cl)c2nc3cc(OC)c(OC)cc3c(=O)[nH]2)c1,42.1
3,Cc1cc(N2CCN(C(=O)c3c[nH]nc3-c3ccccc3)CC2)nc(C(C)C)n1,-15.2
4,CCOc1c(Cl)cc(C(=O)N2CCN(c3cccc(C)c3)CC2)cc1OC,-52.8
5,CCOc1ccc(C(=O)N(Cc2cccs2)Cc2cc3cc(C)ccc3[nH]c2=O)cc1,27.2
6,Cc1ccc(-c2csc3ncn(CC4CCCCO4)c(=O)c23)cc1 (centres undefined),-190
7,COc1ccc2cc(CN(Cc3cccs3)C(=O)Nc3ccccc3Cl)c(=O)[nH]c2c1,-57.2
8,COc1ccccc1Nc1nc(-c2ccc(S(C)(=O)=O)cc2)cs1,104
9,O=c1[nH]c(/C=C/c2ccccc2)nc2sc3c(c12)CCCC3,-32.9
10,COc1ccc2nc(SCC(=O)Nc3ccccc3OC)c(C#N)cc2c1,-9.01
11,Cc1ccc(/C=N/NC(=O)c2c(C)nc3ccc(Cl)cn23)cc1,-21.2
12,Cc1cnc(C(=O)Nc2ncc(Cc3ccc(C#N)cc3)s2)cn1,-30.4
13,COc1ccc(C2(C(=O)NC(C)c3nc(-c4ccncc4)n[nH]3)CC2)cc1 (centres undefined),-41.3
14,O=C(Nc1ncc(Cc2ccc(Cl)cc2Cl)s1)c1cnccn1,6.51
15,O=C(Nc1ccc(N2CCc3sccc3C2)nc1)c1ccccc1F,-40.4
16,Cc1cc2nc(/C=C/c3cccs3)sc2cc1C,43.1
17,N#Cc1ccc(N2CC[NH+](Cc3ccc(-c4ccccc4Cl)s3)CC2)nc1,-56.2
18,Cc1ccc(C)c(NC(=O)CSc2nc3ccc(C(C)C)cc3cc2C#N)c1,-39.1
19,O=c1[nH]c(/C=C\c2ccccc2)nc2ccccc12,40.5
20,COc1ccc2nc(SCC(=O)Nc3ccccc3Br)c(C#N)cc2c1,14.8
21,Clc1ccc2sc(/C=C/c3cccnc3)nc2c1,47.1
22,Cc1cccc(Cc2cnc(NC(=O)c3ccc(Br)cc3)s2)c1,-17.2
23,Cc1ccc(NC(=O)CSc2nc3cc4c(cc3cc2C#N)OCCO4)c(C)c1,-24.1
24,CCC(C)Cc1c(C)sc2nc(SCc3nnc(C)o3)[nH]c(=O)c12 (centres undefined),-13.9
25,Cc1ccccc1/C=N/N=C1\NC(=O)C(Cc2ccccc2C)S1 (centres undefined),-10.8
26,Cc1ccc2nc(-c3ccc(I)cc3)cn2c1,101
27,COc1ccc2cc(CN(Cc3cccs3)C(=O)Nc3ccccc3OC)c(=O)[nH]c2c1,17.1
28,COc1cccc(N2CCN(C(=O)c3cc(C4CC4)nc4ccccc34)CC2)c1,-85.1
29,Cc1cc(C(=O)Nc2nc3cc4c(cc3s2)OCCO4)c2c(C)nn(C)c2n1,28.4
